The campaign covered roughly 31,000 sequences. About 1,400 (4.5%) were called active. This is one part of a sample in which actives are shown more often than they occur.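 The calls were made as follows: active = median seed-adjusted z-score above 1 or below -1; inactive = the rest.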

This experiment can be described thus: Novel Modifiers of Survival Motor Neuron (SMN) Protein: Gene Identification via Genome-wide siRNA Screen.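 Also: luminescence tracks full-length SMN protein made from the SMN2 reporter.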 The settings on record: HEK293T SMN2-luciferase reporter, siRNA knockdown, 72 h; actives lie on both sides. Summed up:
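siRNA screen, 10418 genes ×3 siRNAs; 1 pmol/well, lipid reverse transfection into HEK293T SMN2-luc reporter line. 72 h, 37 °C, 5% CO2; ONE-Glo readout. Data: neg-ctrl normalized, log10, MAD; hit = MAD >1.0 or < -1.0.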
(In a reporter assay the amount or activity of a reporter protein is the signal.)
For the sequence CCUUUGCCCUGUUCAAGGATT against CYP17A1, the median seed-adjusted z-score was -1.39 (active).
Take GCAGGACCCAUUACGGCUATT against DPEP1: the median seed-adjusted z-score is -0.886 (inactive).
For GCCUUCAAUUUUCAUACAATT against ZNF19 the value was 0 (inactive).
In the case of GAGUUAUGGUGAACCCACATT against CDKN2B, the median seed-adjusted z-score was 0.0154 (inactive).
For GCAGUGUACCCGUCAUUAUTT against SEMA4B the value was 0.185 (inactive); for CCCACCAUGUUACAAGACATT against POLR2G, -4.19 (active).
Take GUACCUCGUAAAUCACGAATT against NFAT5: the median seed-adjusted z-score is 0.106 (inactive).
Then CUACCCAACCUGUAGCUAATT against UBE2J1, with -1.2 (active); and GAAGGAAUGAAAUCCGGAATT against TRIM8, with -0.296 (inactive).
For UGGAGUAAAUGAUAAGAUATT against TRIM45 the value was -0.0974 (inactive).
Regarding GCAGAUAAGAUCAAGAUCATT against SRPK3, the median seed-adjusted z-score is -0.643 (inactive).
Turning to GGUUGCGGCUCAGAACAAATT against OAS3, the median seed-adjusted z-score was 0.147 (inactive).
For the sequence GCCCGUCUGCAGUACCUAATT against ADAP2, the median seed-adjusted z-score is -1.1 (active).
Then CGAGCUGCACGUUCCUAUATT against IRF7, with -0.304 (inactive).
In the case of CAAGAGUUAUGGUCUGGGATT against GCM1, the median seed-adjusted z-score is 0.0197 (inactive).
For the sequence GACUAAAUCAGUUACCGAATT against MED17, the median seed-adjusted z-score is -2.06 (active).
For the sequence UGGUGCUGUUGGUAAAACATT against CDC42, the median seed-adjusted z-score is -0.0938 (inactive).
Then GCAAAGCCCUGUCAAACAATT against NPM2, with 0.215 (inactive).
For GGCUGUGCAUAAACGAGAATT against GTF2E1 the value was 1.76 (active); for CGGGAAGAAUCAAAGUCGATT against KRT23, -0.0696 (inactive); for CAACGAAAAUCUAAAUGCATT against HMMR, 0.389 (inactive).
For AGAUGUACAACGACCCAAATT against AGBL4 the value was 0.487 (inactive).
For AGACGGUCCUCUUUCGACATT against LOC442229, the median seed-adjusted z-score was 0.183 (inactive).
Then CAGUCAAGCUUGGAGUUAATT against SYTL3, with 0.236 (inactive); and GCUUUGAUGUGAUUCACCUTT against PRKAG3, with -1.03 (active).
As for GCAUCGUGAUCGUUCCAAUTT against CHD1L, the median seed-adjusted z-score is 0.63 (inactive).
For CAUCAUUUCAGACAAGUUUTT against DDO the value was -0.202 (inactive); for CUUUCAUCUCUAAAACUGATT against LHX3, 0.622 (inactive); for GGCUACAAGUAGAGAGUUUTT against ESPL1, 0.871 (inactive).
For GGCUUAAAGACAUUGAACATT against KLHL1 the value was 0.067 (inactive).

The record behind these values is PubChem BioAssay AID1347426 (Functional Genomics Laboratory (NCATS/FGL), 2020).
